109 compounds from PubChem BioAssay AID488922 (Johns Hopkins Ion Channel Center, 2010) can be followed below.

Structures are written as SMILES. About 3,800 (1.2%) of roughly 310,000 compounds were called active.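 The calls were made as follows: active = ratio B-score over 3 SD below the library mean, with starting fluorescence within 5 SD of its mean; inactive = the rest, inconclusive results apart.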 This excerpt belongs to a sample that is enriched for actives.

The test deals with Potassium channel subfamily K member 9 (Homo sapiens) (UniProt Q9NPC2). Description: blockers of human TASK-3 (KCNK9) channel – HEK293 cells, thallium flux, primary screen (AID 488922).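 As to B-score: negative B-score means less thallium flux so channel inhibition.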 The note with it: HEK293 KCNK9, FluxOR thallium flux fluorescence, at 10 µM; active compounds read low.
Sequence of Potassium channel subfamily K member 9 (Homo sapiens) (Q9NPC2 whole entry, looked up): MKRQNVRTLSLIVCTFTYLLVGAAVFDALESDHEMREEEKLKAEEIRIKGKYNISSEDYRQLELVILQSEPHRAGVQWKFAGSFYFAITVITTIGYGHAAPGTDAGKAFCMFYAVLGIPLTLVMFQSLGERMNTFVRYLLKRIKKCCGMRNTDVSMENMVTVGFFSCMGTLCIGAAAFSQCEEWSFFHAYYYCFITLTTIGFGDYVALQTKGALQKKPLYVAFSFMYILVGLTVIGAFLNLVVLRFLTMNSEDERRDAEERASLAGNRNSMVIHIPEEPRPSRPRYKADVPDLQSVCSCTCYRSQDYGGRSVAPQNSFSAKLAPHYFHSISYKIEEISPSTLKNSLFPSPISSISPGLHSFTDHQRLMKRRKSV
As for `NC(N)=Nc1nc(-c2ccccc2)c2cc(Cl)ccc2n1`, the B-score was -6.86 (active).
The same measure for `CC1(c2ccccc2)CC(C)(C)N(C(=O)c2cc([N+](=O)[O-])cc([N+](=O)[O-])c2)c2ccccc21` (centres undefined): “inactive”; for `COC(=O)c1cc(NC(=O)CC2C(=O)NCCN2C(=O)c2ccc(F)cc2)cc(C(=O)OC)c1` (centres undefined): “inactive”.
As for `CN(c1ccccc1)c1ccc(/C=c2\s/c(=C(/C#N)C(=O)C(C)(C)C)n(Cc3ccco3)c2=O)cc1`, the B-score result was “inactive”.
To `O=C(O)COCC(=O)NCc1csc2ccc(Cl)cc12` belongs “inactive”; to `O=C(N/N=C/c1cccnc1)c1cc2ccccc2cc1O`, “inactive”.
To `COC(=O)N/N=C/c1cn(CCCOc2ccc(C)cc2)c2ccccc12` belongs “inactive”; to `COc1cccc(CNc2nc3nc4c(c(=O)n3[nH]2)CCC4)c1`, “inactive”.
To `COc1cccc(CC2(CO)CCCN(Cc3ccc(OC(F)F)cc3)C2)c1` (centres undefined) belongs “inactive”; to `CC1=CC(=C(C#N)c2nc3ccccc3s2)C=C(C)N1c1ccc(F)cc1F`, “inactive”; to `Oc1ccc(/C=N/N(Cc2ccccc2)c2ccccc2)cc1`, -7.55 (active).
As for `Cc1nn(-c2ccccc2)c(Cl)c1/C=N/NC(=O)c1nn(C)cc1[N+](=O)[O-]`, the B-score result was “inactive”.
The same measure for `COc1cccc(CN2CCNC(=O)C2CC(=O)N(C)CCc2ccccn2)c1` (centres undefined): “inactive”.
To `CC(=O)Nc1ccc(S(=O)(=O)N2CCC(NC(=O)c3ccccc3)CC2)cc1` belongs “inactive”; to `O=C(Cc1ccccc1)n1nc(-c2ccccc2)nc1NCc1ccco1`, -9.15 (active); to `N#Cc1ccc(C(c2nnnn2CCc2ccccc2)N2CCCCCC2)cc1` (centres undefined), -7.47 (active).
Turning to `O=C(O)CN1CCN(C(c2ccccc2)c2ccccc2)CC1`, the B-score entry was “inactive”.
To `COc1ccc(/C(N)=N/OC(=O)Cc2ccccc2)cc1` belongs “inactive”; to `CCCCC(CC)CNC(=O)C(=O)C1C(=O)Nc2ccccc21` (centres undefined), “inactive”.
Take `CCOc1cc(C)c(Cl)cc1S(=O)(=O)n1nnc2ccccc21`: the B-score entry is “inactive”.
To `O=C(N/N=C/c1c[nH]c2ccccc12)c1cc2ccccc2o1` belongs “inactive”.
For the compound `O=C(c1ccccc1)C(Cn1cncn1)C(Sc1ccccc1)c1ccccc1` (centres undefined), the B-score result is “inactive”.
For the compound `COc1cccc(CNC(=O)Cn2c(=O)oc3cc(S(=O)(=O)N4CCCCC4)ccc32)c1`, the B-score result is “inactive”.
To `COCCCNC(=S)N1CCN(c2nc(-c3cccc(OC)c3)cs2)CC1` belongs “inactive”.
To `Cc1cccc(C(=O)Nc2ccc(C(=O)N/N=C/c3cccc(C)n3)cc2)c1` belongs “inactive”; to `CC1CCCN(C(C(=O)Nc2ccc(C(C)C)cc2)c2ccc3c(c2)OCO3)C1` (centres undefined), -7.66 (active).
To `COCCNc1ncnc2c1nc1n2CCCC1` belongs “inactive”; to `CCNC(=S)N(CCc1c(C)[nH]c2ccc(C)cc12)Cc1ccco1`, “inactive”.
With `CC1(C)CC(=O)C(C2c3ccccc3S(=O)(=O)c3ccccc32)C(=O)C1`, the B-score result was “inactive”.
To `CC(C)(C)NC(=O)Cn1c(SCC(=O)Nc2nccs2)nc2ccccc21` belongs “inactive”; to `COc1ccc(C)cc1NC(=O)NCCCCc1ccccc1`, “inactive”.
The same measure for `COc1ccc(OC)c(-c2csc(-c3cccs3)n2)c1`: -11.7 (active); for `CC1(C)C(C=C(Cl)Cl)C1C(=O)N(Cc1ccc(Cl)cc1)C1CCS(=O)(=O)C1` (centres undefined): “inactive”.
Turning to `COc1cc(OC)cc(C(=O)OCC(=O)Nc2sccc2C(N)=O)c1`, the B-score result was “inactive”.
Consider `Cc1c(C(=O)N2CC(C)OC(C)C2)sc2nc(-c3ccccc3)cn12` (centres undefined), for which the B-score result is “inactive”.
The same measure for `O=C1/C(=C/c2cccs2)CCC1C1CCCC1` (centres undefined): “inactive”; for `CCCCCn1c(=O)c(C(=O)OCC)c(Cl)c2ccccc21`: -8.35 (active).
To `O=C(c1cc(Cl)cc(Cl)c1)N1CCC(=O)N(C(COCc2ccccc2)Cc2ccccc2)CC1` (centres undefined) belongs “inactive”; to `CCOc1ccc(/C=N/NC(=O)CSc2ccccn2)cc1O`, “inactive”; to `CCN(C(=O)COC(=O)c1cc(NS(=O)(=O)c2ccc(Cl)c([N+](=O)[O-])c2)ccc1O)C1CCCCC1`, “inactive”.
With `Cc1nn(CC(=O)NCc2ccccn2)c(C)c1[N+](=O)[O-]`, the B-score entry is “inactive”.
The same measure for `CCC1CCCCN1C(=O)Nc1cccc(NC(=O)N2CCCCC2CC)c1` (centres undefined): -7.72 (active); for `CCCc1nc(SCC(=O)Nc2ccc(S(=O)(=O)N(C)C)cc2)c2ccccc2n1`: “inactive”; for `CCCc1nc2c(c(=O)c3ccccc3n2C)c(=O)n1-c1cc(C)cc(C)c1`: “inactive”.
The same measure for `CCc1ccccc1NC(=S)Nc1cc(OC)c(NC(=O)C(C)C)cc1OC`: “inactive”.
`COc1cc(NC(=S)NCCSc2ccc(C)cc2)cc(OC)c1`: the B-score is -9.28 (active).
As to `CN(C)Cc1ccccc1C1(O)c2ccccc2CSc2ccccc21` (centres undefined), the B-score is -6.84 (active).
Consider `CC1(C)CC(=O)C=C(N2CCCC2)C1`, for which the B-score entry was “inactive”.
The same measure for `COC(=O)c1cc(NC2c3ccccc3C(=O)N2c2ccc(Cl)cn2)cc(C(=O)OC)c1` (centres undefined): -8.59 (active); for `Cn1nc(C(F)(F)F)c2cc(C(=O)N3CCOCC3)sc21`: “inactive”; for `CCOc1ncccc1C(=O)NNC(=O)c1cccc(S(=O)(=O)Nc2ccccc2OC)c1`: “inactive”.
The same measure for `Clc1ccc(-c2ncc3ccccn23)c(Cl)c1`: “inactive”; for `Cc1ccccc1-n1cc(CNC(=O)CC2C(=O)NCCN2C/C=C/c2ccccc2)cn1` (centres undefined): “inactive”; for `Cc1cc(C)c2[nH]c(=O)c(C(c3nnnn3Cc3ccc4c(c3)OCO4)N3CCCC3)cc2c1` (centres undefined): “inactive”.
Regarding `CN(C)c1ccc(/C=N/N(Cc2ccccc2)c2ccccc2)cc1`, the B-score result was “inactive”.
To `CCc1nc(SCC(=O)NNC(=O)c2ccc(C)cc2)c2ccccc2n1` belongs “inactive”.
To `CCC(=O)N1CCN(c2ccccc2NC(=O)COc2cccc(C)c2C)CC1` belongs “inactive”.
Regarding `COc1cc(/C=C/C(=O)O)cc(S(=O)(=O)Nc2ccccc2C(=O)NCCc2ccccc2)c1OC`, the B-score entry is “inactive”.
For the compound `COc1cccc(COc2ccc(N(C)S(=O)(=O)c3ccccc3)cc2)c1`, the B-score is -14.1 (active).
To `COc1ccc(-c2c(C(C)=O)c(C)nc3sc4c(=O)n(-c5ccc(C)cc5)nnc4c23)cc1` belongs “inactive”; to `CCOC(=O)N1CCN(C(=O)c2ccc3c(c2)N(Cc2ccc(C)cc2)CCS3)CC1`, “inactive”.
The same measure for `Clc1cccc(-c2nc3nc4ccccc4nc3n2Cc2ccco2)c1`: -10.9 (active).
The same measure for `O=C(COC(=O)c1ncc(Cl)c(Cl)c1Cl)NC1CCS(=O)(=O)C1` (centres undefined): “inactive”.
For `Cc1ccc2cccc(OCCCOc3ccccc3CO)c2n1`, the B-score entry is “inactive”.
For the compound `CCCCCC(=O)N1CCN(S(=O)(=O)c2ccc3c(c2)OCCCO3)CC1`, the B-score entry is “inactive”.
Regarding `CCCCC(=O)NNC(=S)NC(=O)C(c1ccccc1)c1ccccc1`, the B-score result is “inactive”.
To `COc1cc(-c2nnc(Cn3cc(C(F)(F)F)ccc3=O)o2)cc(OC)c1OC` belongs “inactive”; to `Cc1ccc2nc(C)c3c(c2c1)N(c1ccccc1)CC3`, “inactive”.
Regarding `COc1cccc(CNS(=O)(=O)c2ccc3c(c2)CC(C)N3C(=O)C2CCC2)c1` (centres undefined), the B-score entry is “inactive”.
The same measure for `Cn1nc(C(F)(F)F)c(C(=O)Nc2cccc(C(F)(F)F)c2)c1SCc1ccc(Cl)cc1`: -7.25 (active); for `CC1CCCCC1NC(=O)COC(=O)Cc1ccc(Br)cc1` (centres undefined): “inactive”; for `O=C(/C=C/c1ccc([N+](=O)[O-])cc1)NCCSCc1ccco1`: “inactive”.
The same measure for `Cc1cc2ccccn2c1C(=O)c1cccc(S(=O)(=O)N2CCOCC2)c1`: “inactive”; for `Cc1c(C(=O)N2CCCc3ccccc32)oc2ccccc12`: “inactive”; for `Cc1nc(-c2ccc(F)cc2)c(CC(=O)Nc2cc(S(=O)(=O)N3CCCCC3)ccc2C)s1`: “inactive”.
To `CCOC(=O)C(C)Sc1nc2ccccc2c(=O)n1CC1CCCCC1` (centres undefined) belongs -11.7 (active).
On to `CCC(C)(C)n1nnnc1C(c1ccccc1OC)N1CCSCC1` (centres undefined), for which the B-score was -7.08 (active).
Regarding `CCOC(=O)CSc1nc2c(sc(=S)n2CCc2ccccc2)c(=O)n1Cc1ccco1`, the B-score is -8.91 (active).
The same measure for `CCCCC(C(=O)NC(C)(C)C)N(Cc1ccccc1)C(=O)c1snc(C(N)=O)c1N` (centres undefined): “inactive”; for `C=C(Br)CN1CCN(CC(=C)Br)CC1`: “inactive”.
The same measure for `Cc1nc2ccccc2c(=O)n1NC(=O)c1ccc(Cl)c([N+](=O)[O-])c1`: “inactive”.
To `O=C(Cc1cccs1)N(CC1CCCO1)C1(C(=O)NC2CCCCC2)CCCCC1` (centres undefined) belongs “inactive”; to `O=C(CNC(=O)c1cccnc1)N/N=C/c1cc(Br)c(O)c(Br)c1`, “inactive”.
Regarding `CC(C)CC(CO)N1CCN(C(=O)c2ccc(Cl)cc2Cl)CCC1=O` (centres undefined), the B-score entry was “inactive”.
To `CCCCN(CCCC)CC(O)Cn1c2ccccc2c(=O)c2ccccc21` (centres undefined) belongs “inactive”; to `COc1cc(C(=O)OCC(=O)N(CC(C)C)C2CCS(=O)(=O)C2)ccc1OCC(C)C` (centres undefined), “inactive”; to `O=S(=O)(NCc1ccc(Cl)cc1Cl)c1cccs1`, “inactive”.
The same measure for `CC1CCN(C(=O)c2ccc(CSc3ccc(Cl)cc3)cc2)CC1`: -8.16 (active); for `CC(C)c1nnc(NC(=O)C2CC(=O)N(CCc3ccc(F)cc3)C2)s1` (centres undefined): “inactive”.
To `COc1ccc(N(CCC#N)S(=O)(=O)c2ccc(Cl)cc2)cc1` belongs “inactive”.
With `COC(=O)c1cn(CC(=O)NCc2cccs2)c2ccccc12`, the B-score result was “inactive”.
To `Fc1ccc(Cn2nnnc2C(c2cccs2)N2CCCCCC2)cc1` (centres undefined) belongs -13.1 (active).
To `O=[N+]([O-])/C=C/c1ccc2c(ccn2Cc2ccccc2)c1` belongs -9.63 (active).
Turning to `Cc1ccc(CSc2nsc(C)c2C#N)cc1`, the B-score entry was “inactive”.
The same measure for `O=C(Cc1csc(Nc2nc(=S)[nH]c3ccccc23)n1)NCCCN1CCN(c2cccc(Cl)c2)CC1`: “inactive”; for `Cc1ccc(S(=O)(=O)N(CCCN(C)C)Cc2ccc3c(c2)OCO3)cc1`: “inactive”; for `O=C(CSc1ccc(-c2ccco2)nn1)Nc1cccc(F)c1`: “inactive”.
To `O=C(CCNC(=O)c1ccc(Br)cc1)Nc1cccc(S(=O)(=O)N2CCCCC2)c1` belongs “inactive”; to `CN(C)S(=O)(=O)N1CCC(Oc2cccc(C(=O)NCCCC3CCCC3)c2)CC1`, -14.3 (active); to `Cc1ccc(S(=O)(=O)N(CC(=O)Nc2cccnc2)c2ccc(Br)cc2)cc1`, “inactive”.
Turning to `COc1ccc(CCNC(=O)c2ccccc2OCc2ccccc2)cc1`, the B-score was -8.98 (active).
The same measure for `Cc1cc(NC(=O)CSc2nc3cc(Cl)ccc3c(=O)n2Cc2ccco2)no1`: “inactive”; for `O=C(Cc1ccc2c(c1)CCCC2)Nc1ccccc1Cl`: “inactive”; for `CC1CCCN(CC(=O)Nc2cc(Cl)ccc2Oc2ccccc2)C1` (centres undefined): “inactive”.
The same measure for `COc1cccc(CNC(=O)C(=O)NCCC2CCCCN2S(=O)(=O)c2ccc(C)cc2)c1` (centres undefined): “inactive”; for `O=C(c1ccc(CSc2ccccc2)cc1)N1CCCCCC1`: “inactive”; for `CCOC(=O)N/N=C/c1cn(Cc2ccccc2Cl)c2ccccc12`: -9.45 (active).
Take `O=C(NCc1ccco1)c1nc(-c2ccccc2)n(-c2ccccc2)n1`: the B-score result was “inactive”.
To `Nc1cc(C(F)(F)F)ccc1N1CCOCC1` belongs “inactive”.
